# High-throughput results (PubChem BioAssay)
# Only some compounds are listed: those with a hit (about 4.7% of all), similar ones and a draw of the others.
# TRHR enhancer: qHTS for Small Molecule Agonists and Allosteric Enhancers of Human TRH Receptor: Primary Screen for Enhancers; Thyrotropin-releasing hormone receptor (Homo sapiens), P34981; AID 493056, 2011; TRHR cells, fluo-8 calcium fluorescence, EC20 TRH enhancement; actives 0.66% (n = 360,000); enhancement, % at 2 µM; in the data active means enhancement above about 30%; further: 0% is about no effect
#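 Enhancer read-out: after compound pinning and an initial kinetic agonist-mode read, an EC20 of TRH (10 nM final) was injected and fluo-8 calcium signal (Ex 480/Em 530) followed at 1 s/cycle for 100 cycles in TRHR-expressing cells.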
# D1 ag: Allosteric Agonists of the Human D1 Dopamine Receptor: qHTS; HEK293 T-REx D1 cells, calcium flux, agonist mode; activation, % at 2 µM; actives 1% (n = 360,000); AID 504660, 2011; further: 0% is about no effect
# Target sequence (P21728 whole entry, looked up): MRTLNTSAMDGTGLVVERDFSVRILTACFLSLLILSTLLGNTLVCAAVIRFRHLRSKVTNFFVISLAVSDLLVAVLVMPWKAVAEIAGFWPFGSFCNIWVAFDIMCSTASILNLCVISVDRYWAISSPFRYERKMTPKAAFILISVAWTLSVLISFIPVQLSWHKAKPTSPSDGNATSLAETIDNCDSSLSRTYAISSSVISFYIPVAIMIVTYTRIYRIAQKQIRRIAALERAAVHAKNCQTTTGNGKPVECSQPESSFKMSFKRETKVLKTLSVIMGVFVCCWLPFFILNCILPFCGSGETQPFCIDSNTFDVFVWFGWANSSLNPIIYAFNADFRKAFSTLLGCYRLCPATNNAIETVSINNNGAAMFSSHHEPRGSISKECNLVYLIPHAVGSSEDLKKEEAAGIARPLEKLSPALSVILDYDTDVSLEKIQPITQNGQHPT
#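 Agonism was scored from calcium flux recorded over 180 s (1 read/s) after pintool compound addition, following a 10-cycle baseline. Cells were inducible force-coupled HEK293 TREx D1, plated overnight at 30 C and loaded with no-wash calcium dye.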
# D1 potentiator: Potentiators of Human D1 Dopamine Receptor: qHTS. potentiation, % at 10 µM. actives 0.036% (n = 360,000). HEK293 TREx D1 cells, calcium flux, dopamine EC20 potentiation; in the data active means potentiation above about 30%; further: 0% is about no effect
# D1 antagonist: Antagonist of Human D 1 Dopamine Receptor: qHTS; D(1A) dopamine receptor (Homo sapiens), P21728; HEK293 TREx D1 cells, calcium flux, dopamine EC80; stronger effect = lower value; activity change, negative = inhibition, % at 10 µM; actives 3.2% (n = 360,000); AID 504652, 2011; in the data active means activity change below about -30%; further: on the % scale 0 is the no-effect control and ±100 the full control effect
#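 After overnight tetracycline induction at 30 C, force-coupled D1 HEK293 cells took up a no-wash calcium dye at room temperature. Compounds were added and monitored 180 s, and the response to EC80 dopamine was then recorded.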
# TRHR ag: qHTS for Small Molecule Agonists and Allosteric Enhancers of Human TRH Receptor: Primary Screen for Agonists. Thyrotropin-releasing hormone receptor (Homo sapiens), P34981. TRHR cells, calcium flux fluo-8, FDSS agonist mode. activation, % at 2 µM. actives 0.18% (n = 360,000). AID 493084, 2011; further: 0% is about no effect
#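 TRHR-expressing cells loaded with fluo-8 calcium dye; 23 nL library compound pin-transferred, kinetic FDSS fluorescence (Ex 480/Em 530) recorded about 180 s for agonist-induced calcium release, before a 10 nM TRH EC20 addition for potentiator mode.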
# Starred values were filed as active, the others as inactive; ! = repeats disagree. Unless noted, no stated cut-off is given here; in the data, active means activation above about 30%; inactive means the rest.
SMILES,TRHR enhancer,D1 ag,D1 potentiator,D1 antagonist,TRHR ag
COc1ccc(C)cc1NC(=O)CSc1ncc2c(n1)-c1ccc(Cl)cc1N(Cc1ccccc1)S2(=O)=O,2,3,3,-1,0
CN(c1ccccc1)S(=O)(=O)c1ccc(NC(=O)c2cc(=O)c3ccccc3o2)cc1,24,3,-2,-2,1
Cc1ccccc1CCN(C(=O)CN1C(=O)c2ccccc2S1(=O)=O)C(C(=O)NCC1CCCO1)c1ccncc1 (stereo not given),3,1,0,-12,0
O=C(Oc1cc(=O)oc2c1c(=O)n1c3c(cccc23)CC1)c1ccc(F)cc1,-3,-1,-3,-45*,0
CC(C)(C)c1ccc(Nc2nc(C#N)nc(NC3CCCC3)n2)cc1,5,6,4,-1,1
CCOc1ccc(CCNC(=O)c2cc3c(=O)n(CC)c4ccccc4c3s2)cc1OCC,-4,0,0,-6,0
COc1ccc(N)c2c1C(=O)c1ccccc1C2=O,5,3,4,-2,-1
Cc1cccc(C(=O)OCC(=O)NC(=O)Cc2ccccc2)c1O,9,9,-7,-11,3
O=C(NC1CCN(C(=O)Nc2ccc(F)cc2)CC1)c1ccc(F)cc1,39*,5,-1,-22,-1
COCCn1c(C)cc(O)c(C(c2ccc(Cl)cc2)N2CCN(c3ccccc3)CC2)c1=O (stereo not given),-13,-1,1,-12,0
CCCN1CCN(CCCNC(=O)Cn2c(-c3cccs3)cc3ccccc32)CC1,-1,6,0,-4,0
Cc1cc(C(=O)NC2CCCC(C)C2C)c2ccccc2n1 (stereo not given),-2,0,-12,-31*,0
COc1cccc(NC(=O)CSc2nnc3c(n2)[nH]c2ccc(C)cc23)c1,3,3,5,-84*,0
CCOC(=O)C1CCN(C(=O)CCNS(=O)(=O)c2ccc(C)cc2)CC1,5,1,-4,-21,-3
O=C(NCCCN1CCOCC1)c1ccc(CSc2ccc(Cl)cc2)cc1,-2,24,-14,-35*,0
O=[N+]([O-])c1ccc(Oc2ccc(S(=O)(=O)Nc3ccccc3)cc2)cc1,-5,55*,-9,-21,4
COc1ccc(NC(=S)N(Cc2ccccn2)Cc2ccccc2Cl)cc1,-3,-1,1,5,0
COc1ccccc1NS(=O)(=O)c1cc(NC(C)=O)ccc1N1CCCCC1,-2,4,6,11,2
COc1cc(/C=C2\SC(=S)N(NC(=O)c3ccccc3O)C2=O)ccc1O,10,90*,-5,-1,-1
CC(=O)N1CCSc2ccc(S(=O)(=O)NCc3ccc(F)cc3)cc21,3,7,-4,-30*,0
CC1CC(C)(C)CC2(C1)NC(=O)N(CC(=O)Nc1cc([N+](=O)[O-])ccc1F)C2=O (stereo not given),2,1,-6,-33*,1
CCC(C)C(NC(=O)OCc1ccccc1)C(=O)NC(Cc1ccc(O)cc1)C(=O)OC (stereo not given),3,62*,-3,3,6
COCCn1c(C)cc(C(=O)CSc2nc3ccccc3c(=O)n2Cc2ccco2)c1C,7,2,0,1,0
CCc1cccc(OCC(=O)Nc2ccc(C)c(S(=O)(=O)N3CCCCCC3)c2)c1,-16,33*,3,-17,3
COc1ccc2[nH]c(=O)c(CN(CCCN3CCOCC3)C(=O)NCc3ccccc3)cc2c1,-1,1,-1,-37*,0
CCCCCOC(=O)C1=C(C)NC(=O)NC1c1ccccc1 (stereo not given),-4,3,-4,-36*,-1
